Measured values from PubChem BioAssay (NCI).
Compounds without any hit were thinned out: in the full panel of roughly 83,000, 20% have a hit.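 Growth was measured after 48 h exposure to one concentration of compound in 96-well plates. Values under 10 count as active.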 Unmarked numbers belong to inactive results. The source made the active and inactive calls.

Each compound was assayed on TK-10 renal (assay: NCI-60 one-dose screen, 48 h (100 = growth as untreated, 0 = no growth, -100 = all killed)). Conditions: 10 µM unless noted.
Experimental: Growth inhibition of the TK-10 human tumor cell line is measured as a screen for anti-cancer activity. Cells are grown in 96 well plates and exposed to the test compound for 48 hours. Compounds are tested at a single concentration, which is 10^-5 M for most compounds. The reported endpoint is percent growth (GI% or GIPRCNT), where numbers from 0 - 100% represent growth inhibition, and numbers from -100% - 0 represent cell death. For example, a value of 40 represents 60% growth inhibition. A value of 0 means no net growth occurred over the course of the experiment. A value of -40 indicates 40% of cells at the beginning of the experiment died by the end of the experiment. A value of -100 means all cells are dead at the end of the experiment.
NCI-60 Human Tumor Cell Lines Screen was performed using the standard one-dose NCI protocol, which is described in more detail at https://dtp.cancer.gov/discovery_development/nci-60/default.htm.
Compounds with GIPRCNT values below 10 were considered active. Activity score was based on GIPRCNT using the following formula: […]
Score is 0 for GIPRCNT values of 100 or above, 50 for GIPRCNT values of 0, and 100 for GIPRCNT values of -100.

| Structure (SMILES) | growth |
| --- | --- |
| COc1cc(NC(=O)c2cccc(C3CCc4c(cc(OC)c(OC)c4OC)O3)c2)cc(OC)c1OC (stereo not given) | 56.6% |
| CC1(C)CC[C@]2(C(=O)Nc3ccccc3)CC[C@]3(C)C(=CCC4[C@@]5(C)C[C@@H](O)[C@H](O)[C@@](C)(CO)C5CC[C@]43C)C2C1 (stereo not given in full) | 86.7% |
| CCOC(=O)c1ccc(Nc2nc(NN)nc(-c3ccc(F)cc3)c2C#N)cc1 | 104% |
| COc1ccc(NC(=O)Cn2c(O)c(N=Nc3ccc(S(N)(=O)=O)cc3)c3ccccc32)cc1 | 75.9% |
| COc1ccc(C(=O)/C=C/c2ccccc2Br)cc1S(N)(=O)=O | 3.43% (active) |
| CC(=O)OC[C@@]1(C)C2CC[C@]3(C)C(CC=C4C5CC(C)(C)CC[C@]5(C(=O)Nc5ccc(C)cc5)CC[C@]43C)[C@@]2(C)C[C@@H](OC(C)=O)[C@@H]1OC(C)=O (stereo not given in full) | 53.2% |
| C#CCOc1cc(N(CC)CC)ccc1C(C(=O)NC(C)(C)C)N(C(=O)C1CCc2cc(F)ccc2O1)c1ccc(F)cc1 (stereo not given) | 68.7% |
| COc1ccc(CCC2c3c(cc4c(c3OC)OCO4)CCN2C)cc1 (stereo not given) | -14.7% (active) |
| COc1c(F)ccc(C(=O)Nc2ccc3nc(NC(=O)C4CCCN(S(=O)(=O)c5cccc(C(F)(F)F)c5)C4)sc3c2)c1F (stereo not given) | 102% |
| CCCSc1nc(NCCc2c[nH]c3ccccc23)c(C#N)c(-c2ccc(F)cc2)n1 | 91.6% |
| Cn1cc(-c2cc3nc(-c4c[nH]c5ccc(Br)cc45)cc(N)n3n2)c2ccccc21 | -90.3% (active) |
| COc1ccc(N2N=C(c3ccc4c(c3)OCO4)CC2c2cccc(NC(=O)CCCNS(=O)(=O)c3ccc(F)cc3)c2)cc1 (stereo not given) | 66.8% |
| CC12CC[C@@H]3[C@]4(C)COC(c5cn[nH]c5-c5cccc(Br)c5)O[C@@H]4CC[C@@]3(C)[C@@H]1CC(C1=CCOC1=O)O2 (stereo not given in full) | 58.6% |
| CC12CC[C@@H]3[C@]4(C)COC(c5cn[nH]c5-c5ccc(Cl)cc5)O[C@@H]4CC[C@@]3(C)[C@@H]1CC(C1=CCOC1=O)O2 (stereo not given in full) | 35.3% |
| COc1ccc(C2CC(c3ccc(S(=O)(=O)NCCNc4nc(Nc5ccc(F)cc5)nc(N(C)C)n4)cc3)=Nc3c(N)nc(N)nc3N2)cc1 (stereo not given) | 107% |
| CCN1CCN(Cc2ccc(C(=O)Nc3cccc(C#Cc4cccc5[nH]nc(N)c45)c3)cc2C(F)(F)F)CC1 | -94.2% (active) |
| COc1ccc(C2=NN(C(C)=O)C(c3ccc(OCc4ccc(Cl)cc4)c(OC)c3)C2)cc1OC (stereo not given) | 44.1% |
| COc1ccc(C(=O)/C=C/c2cccc(Br)c2)cc1S(N)(=O)=O | -91.8% (active) |
| C/C(=N\N=C1/C(=O)Nc2ccccc21)c1ccc2c(c1)Nc1ccccc1S2 | 78.7% |
| O=C(COc1ccc(NC(=O)Nc2ccc(Cl)c(Cl)c2)cc1)N=Nc1c(O)[nH]c2ccc([N+](=O)[O-])cc12 | 113% |

| Structure (SMILES) | growth |
| --- | --- |
| O=C(Nc1ccc(C(F)(F)F)cc1)Nc1ccc2oc(=O)ccc2c1 | 36.1% |
| O=C(Cn1c2c(sc1=O)[C@H]1[C@@H](O)[C@@H](O)[C@H](O)[C@@H]1CS2)N1CCOCC1 | 88.2% |
| O=C(NNc1nc2cc(F)ccc2n2c(C(=O)N3CCN(C4CC4)CC3)ccc12)c1ncccn1 | 30.2% |
| C=CC[N+](C)(C)CCn1c2ccccc2c2nc3cc(C)c(C)cc3nc21 | 106% |
| N/C(=N\N=C\c1ccc([N+](=O)[O-])cc1)c1c(N)nc(=S)[nH]c1-c1ccc(Cl)cc1Cl | 142% |
| C=C1CCC2C3(C)COC(c4cc(F)cc(F)c4)OC3CCC2(C)C1CC(O)C1=CCOC1=O (stereo not given) | 110% |
| C#CCOc1ccc(/C=N/Nc2nc(-c3ccc(F)cc3)cs2)cc1OC | 156% |
| CC(C)c1ccc2c(N)c(C(=O)Nc3ccc(C(F)(F)F)cn3)sc2n1 | 76.5% |
| COc1cc2oc(-c3cccc(C(=O)Nc4ccc(Cl)cc4)c3)cc(=O)c2c(OCC(=O)N[C@@H](Cc2ccccc2)C(=O)O)c1OC | 134% |
| Cc1ccc(-c2nc(C#N)c(S(=O)(=O)N3CCN(S(=O)(=O)c4ccc(Cl)cc4)CC3)o2)cc1 | 117% |
| CC(=O)NNc1ccc2nnc(-c3ccccc3)n2n1 | 106% |
| CN1CCN(c2ccc(C(=O)/C=C/c3ccc(Br)cc3)cc2)CC1 | 38.4% |
| COc1ccc(C(=O)/C=C/c2cccc(Cl)c2Cl)cc1S(N)(=O)=O | 20.3% |
| CN1CCN(c2ccc3c(c2)nc(NNC(=O)c2ncccn2)c2cccn23)CC1 | -87.5% (active) |
| COc1ccc(-c2nc3cc(C)ccc3n2CC(=O)N=Nc2c(O)[nH]c3ccccc23)cc1 | 73.6% |
| CN1CCN(c2ccc3c(c2)nc(NNC(=O)c2cnccn2)c2cccn23)CC1 | -74.5% (active) |
| NS(=O)(=O)c1ccc(CCNC(=O)CSc2ccc(-c3ccc(Br)cc3)nn2)cc1 | 72.2% |
| O=C(CN1C(=O)/C(=C/c2ccccc2F)SC1=S)N1CCOCC1 | 97.8% |
| COc1cc2c(c(OC)c1OC)C(=O)CC(c1cccc(NC(=O)[C@@H](N)CC(C)C)c1)O2 (stereo not given in full) | 115% |
| COc1cc2c3c(n(CCCN4CCC[C@@H]4CO)c(=O)c2cc1OC)-c1cc2c(cc1C3=O)OCO2 | 91.4% |
